Values joined by “and” are separate entries in the source; they are usually repeats but may differ in a detail not shown here. Equal entries are not always repeated. Active and inactive are the calls of the source. Unless noted, the rule behind the calls is not given here.
Columns and labels:
[1] = test system: XIP peptide (Xip251-270) binding; experiment: small-molecule binders of XIP peptide, primary screen, biochemical, small-molecule microarray, fluorescence 635/667 nm, 0.1 µg/mL protein (AID 1182); conditions: fluorescent protein binding, 635 nm, higher = more signal, called active from +8 up or from −8 down
XIP peptide (Xip251-270) = experiment: small-molecule binders of XIP peptide, primary screen, biochemical, small-molecule microarray, fluorescence 635/667 nm, 0.5 µg/mL protein (AID 1183); conditions: small-molecule microarray binding, fluorescence 635 nm; higher = more signal
[2] = Plasmodium falciparum growth inhibition, primary screen, strain 3D7, DAPI fluorescence, 100 nL (AID 1184);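 note: parasites grown inside human red blood cells in medium with human serum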; conditions: P. falciparum 3D7 growth, 3 d, higher = more signal
[3] = molecular target: Homeobox protein Hox-A13 (Mus musculus) (UniProt Q62424); experiment: inhibitors of HoxA13-DNA binding, primary screen, biochemical, fluorescence polarization, labeled oligonucleotide (AID 1185); conditions: 15 min, higher = more signal, called active from +8 up or from −8 down
Sequence of Homeobox protein Hox-A13 (Mus musculus) (Q62424 whole entry, looked up): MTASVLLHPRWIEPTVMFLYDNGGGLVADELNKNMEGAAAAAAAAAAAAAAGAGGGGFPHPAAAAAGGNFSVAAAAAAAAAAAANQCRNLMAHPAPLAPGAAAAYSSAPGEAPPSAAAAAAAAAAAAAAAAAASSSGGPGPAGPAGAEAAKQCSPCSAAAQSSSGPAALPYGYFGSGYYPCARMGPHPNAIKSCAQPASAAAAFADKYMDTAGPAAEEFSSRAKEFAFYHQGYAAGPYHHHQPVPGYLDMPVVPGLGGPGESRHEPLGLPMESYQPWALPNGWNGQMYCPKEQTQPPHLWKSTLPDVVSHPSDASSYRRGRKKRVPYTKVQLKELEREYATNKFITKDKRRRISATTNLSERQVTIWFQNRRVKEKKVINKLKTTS

[4] = inhibitors of hydroxyurea-induced Chk1 phosphorylation, primary screen, imaging, HeLa, phospho-Chk1 antibody, percent positive cells (AID 1186); conditions: hydroxyurea-induced phospho-Chk1 immunofluorescence imaging, higher = more signal
[5] = inhibitors of hydroxyurea-induced Chk1 phosphorylation, primary screen, imaging, HeLa, phospho-Chk1 nuclear intensity (AID 1187); conditions: hydroxyurea-induced phospho-Chk1 immunofluorescence imaging, higher = more signal

Question: Which composite z-score [1] does the source give for `CC(CO)N1C(=O)[C@@H]2C3C(=O)OCCC=C[C@H]3OC23C=CCN(C(C)(C)C)C(=O)[C@@H]13` (stereo not given in full) here?
Answer: -0.516 (inactive) and 0.463 (inactive)

Question: And the composite z-score (XIP peptide (Xip251-270))?
Answer: -0.947 and -0.179

Question: What about the z-score [2] of the same molecule?
Answer: 0.35 and 0.567

Question: What about the z-score [3] of the same molecule?
Answer: -5.55 (inactive) and -5.92 (inactive)

Question: What about the z-score [4] of the same molecule?
Answer: 0.545 (inactive) and -0.0027 (inactive)

Question: What about the z-score [5] of the same molecule?
Answer: -0.0537 (inactive) and -0.28 (inactive)

Question: Which composite z-score [1] does the source give for `CCOC(=O)NN=C1C[C@@H](O)[C@@H](O)[C@@H]2[C@@H]3C(=O)N(Cc4ccccc4)C(=O)[C@@H]3CC[C@@H]12` here?
Answer: -0.479 (inactive)

Question: What about the composite z-score (XIP peptide (Xip251-270)) of the same molecule?
Answer: 0.0853

Question: And the z-score [2]?
Answer: -0.647

Question: And the z-score [3]?
Answer: -0.411 (inactive)

Question: For `COC(=O)C1=C2N(Cc3ccccc3)C(C)=C(C(=O)OC)[C@@H](c3ccccc3)N2C(=O)[C@](O)(C(=O)OC)C1`, which composite z-score [1] is on record?
Answer: 0.109 (inactive) and 0.0955 (inactive)

Question: What about the composite z-score (XIP peptide (Xip251-270)) of the same molecule?
Answer: 0.23 and 0.64

Question: And the z-score [2]?
Answer: 0.166 and -0.0932

Question: What about the z-score [3] of the same molecule?
Answer: -5.1 (inactive) and -1.13 (inactive)

Question: For `CC[C@@H]1C(Sc2ccccc2)C(C(=O)O)[C@H](c2ccc(C)cc2)N1S(=O)(=O)c1ccc(C)cc1` (stereo not given in full), which composite z-score [1] is on record?
Answer: 1.07 (inactive) and -0.215 (inactive)

Question: And the composite z-score (XIP peptide (Xip251-270))?
Answer: 0.278 and 0.605

Question: And the z-score [2]?
Answer: -0.606 and 0.251

Question: And the z-score [3]?
Answer: -5.66 (inactive) and -4.34 (inactive)

Question: What about the z-score [4] of the same molecule?
Answer: -0.114 (inactive) and -0.912 (inactive)

Question: And the z-score [5]?
Answer: -0.369 (inactive) and -0.714 (inactive)

Question: What does the source list for `C=C[C@@H](OC)[C@H](O)c1ccc(OCCO)cc1`?
Answer: composite z-score [1]: 0.602 (inactive) and -0.746 (inactive); composite z-score (XIP peptide (Xip251-270)): 0.524 and 0.496; z-score [2]: -0.748 and 0.0067; z-score [3]: -0.717 (inactive) and -0.113 (inactive); z-score [4]: -0.949 (inactive) and -0.429 (inactive); z-score [5]: 0.0246 (inactive) and 0.283 (inactive)

Question: For `COC(=O)[C@H](C)NC(=O)CCC1CC(OC(=O)NCCc2ccc(F)cc2)CC2(CCCC(COC(=O)NCCCN3CCCC3=O)O2)O1` (stereo not given in full), which composite z-score [1] is on record?
Answer: 0.348 (inactive)

Question: And the composite z-score (XIP peptide (Xip251-270))?
Answer: 0.683

Question: What about the z-score [2] of the same molecule?
Answer: -1.9

Question: And the z-score [3]?
Answer: -4.1 (inactive)

Question: Which composite z-score [1] does the source give for `CC(C)[Si]1(C(C)C)OCc2cc(C3CC3)nc(CCc3ccccc3)c21` here?
Answer: 1.11 (inactive) and 0.0908 (inactive)

Question: And the composite z-score (XIP peptide (Xip251-270))?
Answer: -0.663 and -0.481

Question: What about the z-score [2] of the same molecule?
Answer: -0.541 and 0.653

Question: And the z-score [3]?
Answer: -0.448 (inactive) and 0.438 (inactive)

Question: And the z-score [4]?
Answer: 0.0389 (inactive) and 0.993 (inactive)

Question: What about the z-score [5] of the same molecule?
Answer: 0.579 (inactive) and 0.548 (inactive)

Question: What does the source list for `CC(C)C(=O)N[C@@H]1CCCN1C(=O)C=Cc1ccccc1`?
Answer: composite z-score [1]: 0.36 (inactive); composite z-score (XIP peptide (Xip251-270)): 0.473; z-score [2]: 1.99; z-score [3]: -1.68 (inactive)

Question: Which results are given for `C=C[C@@H](OC)[C@H](O)c1ccc(O)c(F)c1`?
Answer: composite z-score [1]: -0.25 (inactive) and -2.1 (inactive); composite z-score (XIP peptide (Xip251-270)): 0.116 and 0.444; z-score [2]: 0.295 and 0.636; z-score [3]: -0.933 (inactive) and 0.017 (inactive); z-score [4]: 0.591 (inactive) and -0.353 (inactive); z-score [5]: 0.496 (inactive) and 0.357 (inactive)

Question: For `CCOC(=O)c1ccc(NC(=O)O[C@H]2[C@H](OC(=O)Nc3ccccc3)[C@@H](OC(=O)Nc3ccccc3)[C@@H](OC)O[C@@H]2CO)cc1`, which composite z-score [1] is on record?
Answer: 1.73 (inactive) and 0.466 (inactive)

Question: What about the composite z-score (XIP peptide (Xip251-270)) of the same molecule?
Answer: 0.928 and 0.91

Question: What about the z-score [2] of the same molecule?
Answer: -1.89 and -2.47

Question: What about the z-score [3] of the same molecule?
Answer: -3.34 (inactive) and -4.61 (inactive)

Question: What about the z-score [4] of the same molecule?
Answer: 0.416 (inactive) and -0.71 (inactive)

Question: What about the z-score [5] of the same molecule?
Answer: 0.161 (inactive) and -0.827 (inactive)

Question: For `C[N+](C)(C)CCCCCCNC(=O)[C@H]1C[C@H]2C(=O)N[C@@H](CCCC[N+](C)(C)C)C(=O)N2[C@H]1c1cccc(OCCO)c1`, which composite z-score [1] is on record?
Answer: 0.421 (inactive) and 1.17 (inactive)

Question: What about the composite z-score (XIP peptide (Xip251-270)) of the same molecule?
Answer: 0.691 and 0.903

Question: What about the z-score [2] of the same molecule?
Answer: 0.11 and 0.17

Question: What about the z-score [3] of the same molecule?
Answer: -2.01 (inactive) and -2.31 (inactive)

Question: What about the z-score [4] of the same molecule?
Answer: 0.247 (inactive) and 0.199 (inactive)

Question: And the z-score [5]?
Answer: 0.316 (inactive) and -0.109 (inactive)

Question: Which results are given for `C=CCN(Cc1ccccc1)C(=O)C(c1cccs1)N(C(=O)/C=C\C(=O)O)c1ccc(CCO)cc1` (stereo not given)?
Answer: composite z-score [1]: -0.37 (inactive) and 0.164 (inactive); composite z-score (XIP peptide (Xip251-270)): -0.468 and 0.61; z-score [2]: -0.0763 and 0.331; z-score [3]: 0.603 (inactive) and 0.423 (inactive); z-score [4]: 0.141 (inactive) and 0.581 (inactive); z-score [5]: 0.404 (inactive) and 0.592 (inactive)

Question: With `C=CCN(CCCC)C(=O)C(c1cccs1)N(C(=O)/C=C\C(=O)O)c1ccc(CCO)cc1` (stereo not given) as the molecule, how does the composite z-score [1] read?
Answer: 1.82 (inactive) and -0.761 (inactive)

Question: What about the composite z-score (XIP peptide (Xip251-270)) of the same molecule?
Answer: -0.319 and -1.84

Question: What about the z-score [2] of the same molecule?
Answer: 0.28 and 0.445

Question: What about the z-score [3] of the same molecule?
Answer: -1.28 (inactive) and -0.734 (inactive)

Question: What about the z-score [4] of the same molecule?
Answer: 0.655 (inactive) and -0.177 (inactive)

Question: What about the z-score [5] of the same molecule?
Answer: 1.04 (inactive) and 0.345 (inactive)

— PubChem BioAssay
